Unmarked numbers belong to inactive results.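 The calls were made as follows: active = EC50 at or below 10 µM; inactive = EC50 above 10 µM.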

The values below come from PubChem BioAssay AID504883 (The Scripps Research Institute Molecular Screening Center, 2011).

A short description of the assay: FP signal increase by Cy5-IP20 peptide alone, dose response, artefact control for PKA-R1A complex activator project, biochemical, fluorescence polarization, 1536-well HTS (AID 504883). As to conditions: fluorescence polarization artifact counterscreen. A general note: Fluorescence polarisation rises when a labelled molecule tumbles more slowly, as on binding a larger partner.
Regarding `Nc1ncnc2c1nc(Br)n2[C@@H]1O[C@@H]2COP(=O)(O)O[C@H]2[C@H]1O`, the EC50 is greater than 114 µM.

Consider `CCCC(=O)Nc1ncnc2c1ncn2[C@@H]1O[C@@H]2OP(=O)(O)OC[C@H]2[C@H]1OC(=O)CCC`, for which the EC50 is greater than 114 µM. The same measure for `CCOP1(=O)OCC2OC(n3cnc4c(N)ncnc43)C(O)C2O1` (stereo unspecified): greater than 114 µM; for `CCCC(=O)Nc1ncnc2c1ncn2[C@@H]1O[C@@H]2COP(=O)(O)O[C@H]2[C@H]1OC(=O)CCC`: greater than 114 µM. As for `Nc1ncnc2c1nc(Sc1ccc(Cl)cc1)n2[C@@H]1O[C@@H]2COP(=O)(O)O[C@H]2[C@H]1O`, the EC50 is greater than 114 µM. `Nc1nc2c(nc(Br)n2[C@@H]2O[C@@H]3COP(=O)(O)O[C@H]3[C@H]2O)c(=O)[nH]1`: the EC50 is greater than 114 µM.

As a reminder, the EC50 is the concentration needed to bring the measured effect to its halfway point.
